# Reference: PubChem BioAssay (NCATS)
# Values joined by “and” are separate entries in the source; they are usually repeats but may differ in a detail not shown here. Equal values may be shown once. Unmarked numbers belong to inactive results. Inconclusive results are not listed. Active and inactive are the calls of the source. Unless noted, calls come from the whole dose curve; as a rule, active = well fitted curve in either direction with a large enough effect (not every such curve was filed as active); inconclusive = small, poorly fitted or top-dose-only effect, or another doubt; inactive = flat fitted curve, though single readings scatter.
# Key:
# [1] = AP1 Signaling Pathway (AID 357); conditions: ME-180 AP-1-bla reporter, EGF-induced, beta-lactamase ratio, 5 h; note: % is set by controls: 0 for no effect and ±100 for the full control effect
# How it was run: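 In this screen, ME-180 cells in Opti-MEM with 0.5% dialyzed FBS received EC50 EGF and compound titrations for 5 h. AP-1 reporter beta-lactamase was detected via CCF4 ratio, giving AC50 for positive and negative modulators.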
# [2] = NFAT Signaling Pathway (AID 444); conditions: Jurkat NFAT-bla M1, carbachol, beta-lactamase ratio, 5 h;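 note: carbachol stimulus at about its EC50 of 1 µM final; % is set by controls: 0 for no effect and ±100 for the full control effect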
# How it was run: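 Read-out: CCF4 FRET ratio (460 nm/530 nm) after 1 h RT dye loading, used for %activity and AC50 from titration series. Cells: Jurkat NFAT-β-lactamase/M1 line, treated with compound plus 1 uM carbachol for 5 h, 37 °C.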
# [3] = Stat Signaling Pathway (AID 446); conditions: ME-180 (cervical carcinoma) SIE beta-lactamase reporter, IL-6 stimulated, 5 h;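 note: ME-180 cervical cancer cells given 40 pM IL-6 alongside compound; SIE-controlled beta-lactamase reporter measured as 460/530 nm FRET emission ratio; % is set by controls: 0 for no effect and ±100 for the full control effect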
# How it was run: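 Emission at 460 and 530 nm (excitation 405 nm) reports SIE-controlled beta-lactamase in ME-180 cells. Cells received compound with 40 pM IL-6 for 5 hrs at 37 C; data scaled between 300 pM IL-6 and 125 nM JAK-inhibitor controls.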
# [4] = molecular target: Glucocorticoid receptor (Homo sapiens) (UniProt P04150); assay: GR-GFP Redistribution (AID 450;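 active = compounds whose dose series gives a full or clear partial fitted curve of increased nuclear translocation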; note: potency is the fitted concentration of half-maximal effect); conditions: U2OS GR-GFP nuclear translocation, laser cytometry, 2 h
# Chain of Glucocorticoid receptor (Homo sapiens) (P04150 whole entry, looked up): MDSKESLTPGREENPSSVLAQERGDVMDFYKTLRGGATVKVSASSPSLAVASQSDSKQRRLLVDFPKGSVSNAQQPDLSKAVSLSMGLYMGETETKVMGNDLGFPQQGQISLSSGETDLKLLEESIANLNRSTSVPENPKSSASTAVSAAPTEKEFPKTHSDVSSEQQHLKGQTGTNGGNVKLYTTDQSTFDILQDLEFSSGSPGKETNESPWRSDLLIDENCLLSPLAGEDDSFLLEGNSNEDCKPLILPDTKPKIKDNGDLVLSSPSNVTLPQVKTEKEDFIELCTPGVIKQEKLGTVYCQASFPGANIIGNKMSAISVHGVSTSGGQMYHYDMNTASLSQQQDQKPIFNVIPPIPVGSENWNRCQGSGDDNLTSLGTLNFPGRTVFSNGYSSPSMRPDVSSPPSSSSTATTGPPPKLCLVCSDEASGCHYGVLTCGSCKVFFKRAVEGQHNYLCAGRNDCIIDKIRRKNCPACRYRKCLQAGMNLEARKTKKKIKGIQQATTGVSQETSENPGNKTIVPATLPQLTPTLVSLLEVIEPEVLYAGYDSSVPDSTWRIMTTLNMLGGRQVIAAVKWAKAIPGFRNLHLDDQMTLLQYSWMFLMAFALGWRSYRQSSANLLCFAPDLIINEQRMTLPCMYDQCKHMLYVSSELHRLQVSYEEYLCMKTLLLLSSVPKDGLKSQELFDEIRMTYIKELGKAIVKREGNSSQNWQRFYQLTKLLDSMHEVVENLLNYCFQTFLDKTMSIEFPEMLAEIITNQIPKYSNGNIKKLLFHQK
# [5] = Cell Viability - BJ (AID 421; calls by dose curve;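 note: potency is the fitted concentration of half-maximal effect; cells exposed to compound for 40 hours at 37 °C before readout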); conditions: BJ fibroblast viability, qHTS
# How it was run: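 Cytotoxicity in human BJ foreskin fibroblasts is scored as loss of cellular ATP after a 40-hour exposure, measured by luciferase luminescence. Controls are DMSO and 100 uM tamoxifen.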
# [6] = Cell Viability - Jurkat (AID 426;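 active = dose-dependent loss of cell ATP signal giving a full or clear fitted curve, ranked by lower potency value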;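 note: potency is the fitted concentration of half-maximal effect; cells exposed to compound for 40 hours at 37 °C before ATP read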); conditions: qHTS
# How it was run: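 Cytotoxicity taken as drop in cellular ATP (CellTiter-Glo luminescence, 20 min room temperature) after 40 hr, 37C treatment of 5000 Jurkat Clone E6-1 cells per well; concentration-response fitted with Hill equation for AC50.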
# [7] = Cell Viability - Hek293 (AID 427;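 active = compounds whose dose-response curve shows a full or clear partial loss of cell viability, called from curve shape rather than a numeric limit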;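 note: potency is the fitted concentration of half-maximal effect; cells exposed to compound for 40 hours at 37 °C before reading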); conditions: qHTS
# How it was run: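 qHTS, human embryonic kidney (adenovirus-transformed) cells; 40 hr cpd, 37 °C; CellTiter-Glo ATP luminescence. Norm: DMSO = 0, 100 uM tamoxifen = 100% inhibition. Hill-fit AC50.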
# [8] = Cell Viability - HepG2 (AID 433; calls by dose curve;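 note: potency is the fitted concentration of half-maximal effect; potency for ATP loss meaning cytotoxicity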); conditions: qHTS
# How it was run: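 Read-out is luciferase-based quantitation of cellular ATP as a measure of viable HepG2 cells after 40 h treatment at 37 °C. Signal decrease is scaled between DMSO-only and 100 uM tamoxifen controls, with AC50 fitted by the Hill equation.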
# [9] = Cell Viability - MRC5 (AID 434; calls by dose curve;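 note: potency is the fitted concentration of half-maximal effect; cells exposed to compound for 40 hours at 37 °C; potency reflects cytotoxicity seen as loss of intracellular ATP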); conditions: MRC5 lung fibroblast viability, qHTS
# How it was run: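 AC50 values come from Hill-equation fits of intracellular ATP loss, measured by CellTiter-Glo luminescence. Normal lung fibroblasts (MRC5) had 40 hr compound treatment at 37 C, normalized between DMSO and 100 uM tamoxifen.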
# [10] = Cell Viability - SK-N-SH (AID 435; calls by dose curve;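 note: potency is the fitted concentration of half-maximal effect; compound exposure lasted 40 h at 37 °C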); conditions: SK-N-SH neuroblastoma cell viability qHTS
# How it was run: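 Luminescent ATP signal served as the viability read-out after 40 hours of compound treatment of human neuroblastoma SK-N-SH cells. Concentration-response data, scaled between DMSO and 100 uM tamoxifen, gave AC50 values by standard Hill modeling.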
smiles,measurement,setting,value
c1coc(CNc2ncnc3nc[nH]c23)c1,"activity change, negative = inhibition",[1]; at 17.2 µM (top of the series),2.59%
same,"activity change, negative = inhibition",[2]; at 17.2 µM (top of the series),1.53%
same,"activity, negative = inhibition",[3]; at 17.2 µM (top of the series),-16.6%
same,Potency,[4],> 20.6 µM and > 46 µM
COc1ccc2c(c1OC)C(=O)OC2[C@H]1c2c(cc3c(c2OC)OCO3)CCN1C (stereo not given in full),"activity change, negative = inhibition",[1]; at 17.2 µM (top of the series),-2.27%
same,"activity change, negative = inhibition",[1]; at 38 µM (top of the series),-1.8%
same,"activity change, negative = inhibition",[2]; at 17.2 µM (top of the series),-11.3%
same,"activity change, negative = inhibition",[2]; at 38 µM (top of the series),-9.62%
same,"activity, negative = inhibition",[3]; at 17.2 µM (top of the series),4.57%
same,"activity, negative = inhibition",[3]; at 38 µM (top of the series),2.78%
same,Potency,[4],> 46 µM and > 20.6 µM
Nc1nc2c(c(=O)[nH]1)N(C=O)[C@H](CNc1ccc(C(=O)N[C@@H](CCC(=O)O)C(=O)O)cc1)CN2,"activity change, negative = inhibition",[1]; at 17.2 µM (top of the series),-9.84%
same,"activity change, negative = inhibition",[2]; at 17.2 µM (top of the series),4.7%
same,"activity, negative = inhibition",[3]; at 17.2 µM (top of the series),7.59%
same,Potency,[4],> 20.6 µM
CN1[C@H]2CC(OC(=O)[C@@H](CO)c3ccccc3)C[C@H]1[C@H]1O[C@H]12 (stereo not given in full),"activity change, negative = inhibition",[1]; at 17.2 µM (top of the series),19.5%
same,"activity change, negative = inhibition",[2]; at 17.2 µM (top of the series),-45.8% (active)
same,"activity, negative = inhibition",[3]; at 17.2 µM (top of the series),-3.14%
CN(C)CC[C@H](c1ccc(Cl)cc1)c1ccccn1,"activity change, negative = inhibition",[1]; at 17.2 µM (top of the series),15.5%
same,"activity change, negative = inhibition",[1]; at 38 µM (top of the series),10.2% and 11.2%
same,"activity, negative = inhibition",[3]; at 17.2 µM (top of the series),1.79%
same,"activity, negative = inhibition",[3]; at 38 µM (top of the series),2.96%
same,Potency,[4],> 46 µM and > 20.6 µM
COc1cc2c(cc1OC)[C@@H]1C(=O)c3ccc4c(c3O[C@@H]1CO2)C=CC(C)(C)O4,Potency,[4],> 46 µM
COc1cc2ncnc(Nc3cccc(Br)c3)c2cc1OC,Potency,[4],> 46 µM
O=c1c(O)c(-c2ccc(O)c(O)c2)oc2cc(O)ccc12,Potency,[4],> 46 µM
Cc1cc(O)c2c(c1)C(=O)c1cccc(O)c1C2=O,Potency,[5],> 92 µM
same,Potency,[6],> 92 µM
same,Potency,[7],> 92 µM
same,Potency,[8],> 92 µM
same,Potency,[9],> 92 µM
same,Potency,[10],> 92 µM
CCN1CCN(C(=O)N[C@H](C(=O)N[C@@H]2C(=O)N3C(C(=O)O)=C(CSc4nnnn4C)CS[C@@H]23)c2ccc(O)cc2)C(=O)C1=O,"activity change, negative = inhibition",[1]; at 17.2 µM (top of the series),6.77%
same,"activity change, negative = inhibition",[2]; at 17.2 µM (top of the series),3.22%
same,"activity, negative = inhibition",[3]; at 17.2 µM (top of the series),8%
COc1cc2c(cc1O)CCC1C2CC[C@@]2(C)C1CC[C@@H]2O (stereo not given in full),Potency,[4],> 46 µM
O=C(O)C=Cc1ccc(Cn2ccnc2)cc1,Potency,[4],> 46 µM
CC(C)[C@H](CO)Nc1nc(Nc2cccc(Cl)c2)c2ncn(C(C)C)c2n1,"activity change, negative = inhibition",[1]; at 38 µM (top of the series),-111% (active)
same,"activity, negative = inhibition",[3]; at 38 µM (top of the series),-81.5% (active)
same,Potency,[4],> 46 µM
CCOC(=O)C1=C(C)NC(=S)NC1c1cccc(O)c1 (stereo not given),Potency,[4],> 46 µM
COc1ccc([C@@H]2CNC(=O)C2)cc1OC1CCCC1,"activity change, negative = inhibition",[1]; at 17.2 µM (top of the series),-7.88%
same,"activity change, negative = inhibition",[1]; at 38 µM (top of the series),-7.79%
same,"activity change, negative = inhibition",[2]; at 17.2 µM (top of the series),2.36%
same,"activity change, negative = inhibition",[2]; at 38 µM (top of the series),11.5%
same,"activity, negative = inhibition",[3]; at 17.2 µM (top of the series),-9.88%
same,"activity, negative = inhibition",[3]; at 38 µM (top of the series),-0.129%
same,Potency,[4],> 46 µM and > 20.6 µM
CN(N=O)C(=O)N[C@H]1C(O)OC(CO)[C@@H](O)[C@H]1O (stereo not given in full),Potency,[4],> 46 µM
CC(Oc1ccc(O)cc1)(P(=O)(O)O)P(=O)(O)O,Potency,[4],> 46 µM
